Screening data deposited in PubChem BioAssay by several laboratories.
Mtb betalactam – beta-lactam sensitization of Mtb H37Rv; AID 434955; M. tuberculosis H37Rv growth with meropenem, percent inhibition; inhibition, % at 25 µM; 330,000 compounds, 0.27% hits; call rule not given here;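 further: growth measured after seven days incubation then overnight dye step; 0% = bacteria only wells and 100% = bacteria with antibiotic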
RecA splice inh – Mtb RecA intein splicing inhibition | P9WHJ3 | cell-free RecA intein splicing, fluorescence | inhibition, % (no concentration beside the values) | 290,000 compounds, 0.75% hits | AID 2221; in the data active means inhibition above about 30%; inconclusive means no clear call, values can overlap the other calls;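 further: 0% = vehicle wells and 100% = reference inhibitor control wells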
Mtb UGM inh – inhibitors of M. tuberculosis UDP-galactopyranose mutase | P9WIQ1 | purified UGM, fluorescence polarization probe displacement | inhibition, % at 10 µM | 320,000 compounds, 0.06% hits; in the data active means inhibition above about 10%, passing the limit was not always enough; inconclusive means no clear call, values can overlap the other calls
Target sequence (P9WIQ1 whole entry, looked up): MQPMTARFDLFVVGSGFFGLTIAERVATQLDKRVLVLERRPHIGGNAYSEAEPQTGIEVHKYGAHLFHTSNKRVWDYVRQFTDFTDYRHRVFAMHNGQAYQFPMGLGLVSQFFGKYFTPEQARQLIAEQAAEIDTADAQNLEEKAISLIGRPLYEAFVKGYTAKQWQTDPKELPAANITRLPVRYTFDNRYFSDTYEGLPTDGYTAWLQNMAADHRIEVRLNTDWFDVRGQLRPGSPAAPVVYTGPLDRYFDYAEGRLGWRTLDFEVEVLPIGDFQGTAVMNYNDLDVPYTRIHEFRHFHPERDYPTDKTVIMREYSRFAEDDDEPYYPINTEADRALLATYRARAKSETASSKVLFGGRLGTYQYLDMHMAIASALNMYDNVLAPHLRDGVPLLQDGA
Mtb FBA inh – Mtb fructose-bisphosphate aldolase inhibition. P9WQA3. purified M. tuberculosis FBA, fluorescence read-out. inhibition, % at 1 µM. 360,000 compounds, 2.3% hits; in the data active means inhibition above about 27%;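 further: 0% = vehicle and 100% = reference inhibitor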
Rv3671c protease – Rv3671c (M. tuberculosis) protease inhibition. AID 2606. 320,000 compounds, 0.048% hits. P9WHR9. inhibition, % at 5.96 µM; in the data active means inhibition above about 38%;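 further: extracellular domain of Rv3671c used as enzyme; 0% = enzyme with DMSO and 100% = no enzyme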
GDH-TPI inh – GDH-TPI coupled enzyme inhibition counter-screen; inhibition, % at 4.8 µM; 360,000 compounds, 1.2% hits; GDH-TPI coupled enzyme counterscreen, NADH absorbance; in the data active means inhibition above about 30%;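 further: 0% = DMSO wells and 100% = wells lacking the enzyme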
The depositor's hits bear a star; i = inactive; ? = inconclusive; nt = no result given; + = active, no number. A selection: hits, their analogues and other compounds. The true share with any hit is near 4%.

SMILES	Mtb betalactam	RecA splice inh	Mtb UGM inh	Mtb FBA inh	Rv3671c protease	GDH-TPI inh
C=CCOc1ccc(/C=N/NC(=O)c2cc3c(OC)cc(OC)cc3[nH]2)cc1	5.5	3.3	-1.1	9.0	-15.0	31.7*
COc1ccc(CNC(=O)c2cc3c(=O)n4cccc(C)c4nc3n(CC3CCCO3)c2=N)cc1 (stereo unspecified)	-1.6	-30.7	5.2	14.5	-11.0	4.3
CCn1c(-c2cc(-c3ccc(C)cc3)nc3ccccc23)n[nH]c1=S	37.6	1.6	0.1	-1.1	-0.1	4.1
Cc1cccn2c(=O)c3cc(C(=O)NCCN4CCOCC4)c(=N)n(CCCN4CCOCC4)c3nc12	-5.1	i	-1.2	114.3*	-2.7	6.7
Cc1ccc(/C=C2/C(=N)N3N=C(CC(=O)N4CCCC4)SC3=NC2=O)o1	0.9	0.8	1.5	4.9	-9.7	32.8*
CC(NC(=O)C1=CC=CN2CCS(=O)(=O)N=C12)c1ccc(Cl)c(Cl)c1 (stereo unspecified)	-0.8	nt	0.0	15.9	0.5	17.5
CC1=NN(c2ccccc2)C(=O)/C1=C/c1c(C)[nH]n(-c2ccc(C)cc2)c1=O	-6.6	-0.3	-2.6	nt	7.6	nt
Cc1cc(C(=O)N/N=C/C=C/c2cccc([N+](=O)[O-])c2)n[nH]1	1.6	-1.0	-0.8	-5.0	5.4	24.3
Cc1cc([N+](=O)[O-])nn1Cc1ccc(C(=O)N/N=C/c2ccc(O)cc2O)cc1	8.5	2.1	-1.7	-1.1	20.2	43.6*
COCCN1C=C(C(=O)OC)C(c2ccc3c(c2)OCO3)C(C(=O)OC)=C1	0.8	-13.0	1.6	14.1	-1.1	11.9
Cc1ccccc1-c1cnc(C(O)c2ccc(C(C)(C)C)cc2)[nH]1 (stereo unspecified)	nt	nt	nt	-0.4	nt	4.9
C=C(C)CSc1cc(C)c(C#N)c2nc3ccccc3n12	94.7	-97.7	0.8	17.2	4.1	-1.9
Cc1ccc2c(c1)c(C)cc[n+]2Cc1ccccc1	1.3	2.3	2.0	11.9	-3.4	6.7
COc1ccc(-c2csc(NC3CCCCC3)n2)c(OC)c1	-1.2	3.7	-0.3	-5.7	5.5	12.0
COc1ccc(-c2cc(-c3ccccc3)[n+](C)c(-c3ccccc3)c2)cc1	1.8	-1.0	1.3	34.6*	1.9	18.6
Nc1ccc(N(CCO)CCO)cc1	8.1	63.1*	2.9	-1.6	-72.8	3.3
O=c1c2ccccc2n(CC(O)CN2CCCCC2)c2ccccc12 (stereo unspecified)	-7.7	i	-2.1	108.5*	2.0	3.9
O=C(c1[nH]c(C(F)(F)F)nc1-c1ccccc1)N1CCOCC1	nt	nt	nt	1.5	nt	nt
COC(=O)c1ccc(COC(=O)C(NC(=O)Cc2ccccc2)C(C)C)cc1 (stereo unspecified)	nt	nt	nt	2.6	nt	-3.9
CN(C(=O)c1ccc(S(=O)(=O)c2cccc(Cl)c2)c([N+](=O)[O-])c1)C1CCCCC1	9.2	35.4*	1.0	-2.7	-1.0	3.3
O=c1[nH]c2cc(O)ccc2c2ccccc12	nt	nt	nt	16.9	nt	14.7
O=C(NC1=NCCS1)c1ccc(-c2ccc(Cl)cc2)o1	97.1	-2.6	0.8	136.3*	-6.1	55.2*
COCc1cc(=O)n2c([nH]c3ccccc32)c1C#N	3.5	-78.5	1.4	+	1.9	19.2
CCc1cc(=O)oc2c3c(cc(OCC(=O)NCc4ccccn4)c12)OC(C)(C)CC3	-1.9	7.3	3.0	188.9*	-6.1	9.8
Cc1c(Cc2ccccc2)c(=O)oc2c(CN(C)C)c(O)c(Cl)cc12	-5.5	-349.1	-1.7	+	-0.8	17.2
SMILES	Mtb betalactam	RecA splice inh	Mtb UGM inh	Mtb FBA inh	Rv3671c protease	GDH-TPI inh
O=C(N/N=C/C=C\c1ccco1)c1ccccn1	96.4	0.7	-1.1	-3.2	1.0	35.5*
CC(=O)Nc1ccc(C(C#N)=Cc2ccc(N(C)CCC#N)cc2)cc1	nt	nt	nt	-2.8	nt	31.0*
CCc1cc(=O)oc2c3c(cc(OCC(=O)NCCC(=O)O)c12)OC(C)(C)CC3	-4.2	-3.8	2.5	177.0*	-4.3	11.6
CCOC(=O)c1c(CNc2ccncc2)n(C)c2cc(Br)c(O)cc12	-0.6	-0.9	-3.1	1.8	4.7	5.8
Cc1cc(=O)oc2cc(OC(=O)C3CCN(C(=O)c4ccc(F)cc4)CC3)ccc12	0.4	-3.7	-0.3	148.3*	5.7	3.1
O=C(Nc1ccc(Cl)c(C(F)(F)F)c1)C1Cc2c(-c3ccccc3)ccnc2O1 (stereo unspecified)	nt	nt	nt	1.5	nt	9.7
COc1ccc(CC(=O)Nc2ccc(S(=O)(=O)Nc3cc(C)nc(C)n3)cc2)cc1OC	nt	nt	nt	-1.6	nt	8.9
CCS(=O)(=O)Nc1ccc(C2=NN(C(=O)c3ccco3)C(c3cccs3)C2)cc1 (stereo unspecified)	17.2	-0.1	-1.8	2.2	-7.7	46.4*
CCN(CC)CCCNc1cc(C)c(C#N)c2nc3ccccc3n12	nt	nt	nt	116.4*	nt	14.3
Nc1nonc1-n1nnc(C(=O)N/N=C/c2ccc(Br)cc2)c1CSC1=NCCS1	0.1	31.5*	nt	-3.5	-36.7	11.5
CC(=O)Oc1cc2oc(=O)cc(C)c2cc1OC(C)=O	-2.0	-170.9	-0.6	173.4*	-1.5	27.2
CCc1cc(N2CCOCC2)cc2c1[nH]c1ccccc12	?	-6.0	2.0	96.0*	-3.1	-1.9
CN(CCC#N)c1ccc(C=C(C#N)c2cccc(C(F)(F)F)c2)cc1	nt	nt	nt	-3.6	nt	nt
Cc1ccc(/C=C(/C#N)C(=O)NC(C)c2ccccc2)o1 (stereo unspecified)	0.7	0.7	0.8	-1.5	-8.4	23.3
COc1ccc2oc(-c3ccco3)cc(=O)c2c1	2.7	-1.9	-0.5	116.4*	8.9	53.8*
CCCC1S/C(=N/N=C/c2ccco2)NC1=O (stereo unspecified)	7.2	-1.6	-3.0	-1.4	-9.2	28.3
CN(C)C=C1C(=O)c2ccccc2C1=O	-0.6	3.7	1.9	2.8	-8.6	8.7
CC(=O)Oc1ccc2c(=O)c(-c3ccccc3)coc2c1	76.0	5.0	0.0	15.3	8.9	0.0
O=C(Nc1nc2ccc(S(=O)(=O)N3CCCC3)cc2s1)c1cccs1	-3.6	-11.3	0.8	19.2	-15.5	29.9
Cc1cc(/C=C(\C#N)C(=O)NCc2ccccc2)c(C)[nH]1	nt	nt	nt	-2.1	nt	31.0*
CCCCn1c(N)c(N(CC(C)C)C(=O)CSCc2ccc(Cl)c(Cl)c2)c(=O)[nH]c1=O	-11.2	6.0	nt	4.0	5.3	4.2
Cc1ccc(S(=O)(=O)c2c(N)n(/N=C/c3ccco3)c3nc4ccccc4nc23)cc1	6.5	nt	-1.6	15.8	-16.9	23.5
O=C(NNC(=O)C1CCCC1)c1cc([N+](=O)[O-])cc([N+](=O)[O-])c1	99.9	nt	-1.2	1.0	-0.9	4.6
